Experimental data published in the supplement of paper PMC10681739.

These sequences were tested against T1, ETS1 (UniProt P14921) (assay: ETS1 binding intensity (PBM fluorescence), ETS1 alone (arbitrary fluorescence units); higher = stronger binding). Details: ETS1 concentration 1 nM; RUNX1 concentration 0 nM.
T1 sequence: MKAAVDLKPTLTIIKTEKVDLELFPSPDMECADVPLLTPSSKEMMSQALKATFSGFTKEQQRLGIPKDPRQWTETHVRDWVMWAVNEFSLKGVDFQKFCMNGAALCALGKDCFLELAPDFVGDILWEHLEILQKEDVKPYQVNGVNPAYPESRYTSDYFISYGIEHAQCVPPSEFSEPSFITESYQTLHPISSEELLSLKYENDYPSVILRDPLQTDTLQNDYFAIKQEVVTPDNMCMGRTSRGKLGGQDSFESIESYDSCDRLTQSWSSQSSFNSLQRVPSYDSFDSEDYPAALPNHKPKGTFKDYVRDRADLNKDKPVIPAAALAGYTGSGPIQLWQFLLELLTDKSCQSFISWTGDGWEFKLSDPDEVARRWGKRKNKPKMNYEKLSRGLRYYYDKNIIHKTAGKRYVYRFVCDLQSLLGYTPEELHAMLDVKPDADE

| Sequence | ETS1 binding intensity |
| --- | --- |
| GTGAATGAGGGGGAAGGAAGTGGTTTGGAAAAATAC | 1890 |
| ACATTCTTCCGGTTGGACCTCCGCGGTCAGCGCTGT | 871 |
| TTTCACTTCCGGCATGTTTTTCACCCACAGGGATAT | 3910 |
| CAGGGCACCTCCTACTTCCCCCCGCAGATAACTACC | 875 |
| GGTAAAGCAACAGGATGTGGGTGTCTGACTTACAAT | 4330 |
| CCGGGTAGGATCCGGTTGCCTTTCTGCGGTGGAGGA | 410 |
| CTCAGGAATGCGGAAGTGCTCTGTGGGCACCCACCA | 2970 |
| TGGGGCCCGGAAGCGCTGGCGCCTTGCGGCCAGAAG | 1500 |
| GAAAACTAAGCAGGATGTGGTCTCGGCTGGAGCCTG | 2730 |
| ACACCGGAAGCCCAACAGCATGCCGAGTAACCACCC | 1120 |
| CCCTGCCATTTCCTGCCCAATACCGCGTATGCAACT | 1630 |
| CACCGACCGGAAGGGCCCCAAGGATCCCCGCAGCAG | 2130 |
| GGAACAGGAAAAGCCTCCGGCAGCCCCTGCGGGCGG | 539 |
| GGCCGACGGGAAGTGTAGTCCGGCCTGCGGTCCGGG | 801 |
| GTCTTACTTCCTGTCCCCGCCCACCGCGACTGTCTT | 2560 |
| CTGTTTCCTGCCTTTGCTGTCTGTGACCGCATCAGT | 478 |
| GAGCGCCCACTTCCTGTTTACCACCCAGCCTCTTCG | 3670 |
| AATGCCGGATATTGGTTCTGGTAAGCCACAAAAAAG | 1720 |
| AATCCACCGGAAACACTTAGACGCCGCAACCCCAGT | 3660 |
| GTGGCTATGGGAAGTGGGGTGCGGTTTCTGCCGGGG | 554 |

| Sequence | ETS1 binding intensity |
| --- | --- |
| GCTTCTGAGGAAGTGCGTTCTGTGGGTAGGTGGAGT | 677 |
| GGGCAGCAGCAGACCGGAAACCACAGCCGACTAAGA | 10700 |
| AAACAGGAAATCACAGCAGCGTTGCGGAGTGGAGCA | 1100 |
| GGGCTATTGTTTCCTCCCCCATGTGACCACAGCCTC | 418 |
| CCGCTTCCGGCCTTCGCCCGGCTTACCCGCGTCGCA | 1490 |
| TTGAGGGGAAGGGGAGGAAGTGGTCATTGGAACTTG | 2530 |
| GCCTGAAGGACTTCCGGGAACCGCAAAGCACGGTGT | 1620 |
| GTATGGGAAGTGATCTGGCTGCAAACCGCAAGAGAG | 549 |
| ACACCCCAGGCAGGATGTGGTAGGGGTTGCCCCAGA | 2740 |
| TGGCTTTGCAGAAGGAAGCTGTGGTTTCTGGTCTTC | 620 |
| TTGTCACGTCCGGCACGCCGCGAACCGCAAGGAACC | 571 |
| ACTTGACTTCCTGTGGGGTGTGTGGTGTCTGCACTT | 940 |
| TGGGAACTTCCTGTGGAGGAGTGCATTGTGGGACTT | 851 |
| CAGGCCTTTCCTGCTATCGTTTGTGGTTTGAGCAGT | 429 |
| ACTGCTTGATTTTCAGGAAGTGGTAAAGTGGCAGGT | 3700 |
| GCGGAGCGAGCGGCCGGATGCGGTCACCATAGAGAC | 4210 |
| ACCATAAGGACCGGAAGCAGAGACCACACTGGTGCT | 7910 |
| AAAACAAGGACTTCCGCCTCCCTGCGGTCCCTCCCC | 2140 |
| CAGCAAAAGGCAGGATGTGGTTAAAACTGTGCTCTG | 4320 |
| GCTAAGGTGAAAGGAAGTGGGTTTTGTCTTTTTTTT | 2500 |
